Measurements as given in PubChem BioAssay AID1626 (SRMLSC, 2009).
Out of some 220,000 compounds screened, about 2,000 (0.91%) were called active. About 2% were inconclusive and are not listed. Not all results are given here. Entries with a potency or affinity are not part of this list. Unmarked numbers belong to inactive results. Cut-off read from the data, not from the text of the source: inconclusive = inhibition above about 80% without an active follow-up result; inactive = below that; test concentration not stated here.

Test: M. tuberculosis H37Rv growth inhibitors, H37Rv strain (AID 1626);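 note: bacteria incubated seven days before Alamar blue readout; 0% = bacteria only wells and 100% = bacteria with antibiotic wells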
Conditions: active compounds read high, concentration not given here

Row | Compound | inhibition [%]
1 | COc1ccc(OCC(=O)N/N=C2\CCCc3ccccc32)cc1 | 1.63
2 | O=C(NNS(=O)(=O)c1ccccc1Cl)c1nn(-c2ccc(F)cc2)ccc1=O | 2.66
3 | O=C(O)COc1ccc2c(-c3ccccc3)cc(=O)oc2c1 | -6.46
4 | CCOc1ccc(-c2nnc(-c3ccncc3)o2)cc1 | 7.35
5 | O=C(O)C(Oc1ccc2c(-c3ccccc3)cc(=O)oc2c1)c1ccccc1 (centres undefined) | -7.84
6 | CCOc1ccc(-c2nnc(-c3ccc(OC)cc3)o2)cc1 | 3.3
7 | CCOC(=O)C(Oc1ccc2c(-c3ccccc3)cc(=O)oc2c1)c1ccccc1 (centres undefined) | 15.1
8 | CC(Oc1ccc2c(-c3ccccc3)cc(=O)oc2c1)C(=O)O (centres undefined) | -19.3
9 | N#Cc1ccc(NC(=O)c2cc(-c3cccs3)on2)cc1 | -3.45
10 | Cc1cc(C(=O)CSc2nnc(-c3ccc(Cl)cc3)n2C)c(C)n1CC1CCCO1 (centres undefined) | -5.79
11 | CCn1c(=O)c(=O)[nH]c2cc(C(=O)NC3CCCC3)ccc21 | -14.3
12 | COC(=O)c1cc(C)nc(Sc2ccccc2NC(C)=O)n1 | -6.62
13 | COc1ccc(-c2cnc(N)nc2-c2ccc(OC)cc2O)cc1 | -8.12
14 | Nc1ncc2c(n1)-c1ccccc1CC2 | 4.21
15 | CCOC(=O)c1ccc(NC(=O)CSc2ccc(-c3ccncc3)nn2)cc1 | 78
16 | Cc1nnc(NC(=O)CSc2ccc(-c3ccccn3)nn2)s1 | -8.09
17 | Cc1csc(NC(=O)CSc2ccc(-c3ccccc3)nn2)n1 | -4.14
18 | CCOC(=O)c1ccccc1NC(=O)CSc1ccc(-c2cccnc2)nn1 | 1.73
19 | CC(=O)Nc1cccc(NC(=O)CSc2ccc(-c3ccccn3)nn2)c1 | 5.52
20 | Cc1ccc(-c2ccc(SCC(=O)Nc3cc(C)on3)nn2)cc1 | 1.42
21 | Cc1nonc1NC(=O)CSc1ccc(-c2ccccc2)nn1 | 29.3
22 | Cc1ccc(CNC(=O)CSc2ccc(-c3ccccn3)nn2)cc1 | 9.75
23 | CC(C)CNC(=O)c1cccc(NC(=O)C(C)Oc2ccccc2)c1 (centres undefined) | 9.89
24 | COc1cc(CNC2CCCCCC2)cc(OC)c1 | 9.94

Row | Compound | inhibition [%]
25 | Cc1nc(-c2ccc(Cl)cc2)sc1C(=O)NNC(=O)C(C)C | -5
26 | CCC1CCCCN1C(=O)COc1c(Br)cc(Br)c2cccnc12 (centres undefined) | -13.3
27 | CCn1nc(C(=O)Nc2ccc(S(=O)(=O)Nc3ncccn3)cc2)c2ccccc2c1=O | 1.39
28 | CCN(CC)S(=O)(=O)c1cc(NC(=O)COC(=O)CCc2nc3ccccc3s2)ccc1C | 0.37
29 | CCOc1ccc(NC(=O)Cn2c(=O)n(CC3CCCO3)c(=O)c3ccccc32)cc1 (centres undefined) | 0.09
30 | COc1cccc2cc(C(N)=O)/c(=N/NC(=O)COc3ccc(Cl)cc3)oc12 | 1.32
31 | CC(C)c1ccc(NC(=O)COc2nnc(-c3cccs3)c(-c3cccs3)n2)cc1 | 3.94
32 | O=C(CSc1ccccn1)c1ccc(F)cc1 | -5.01
33 | O=C(CSc1ccc(-c2ccccn2)nn1)c1ccc([N+](=O)[O-])cc1 | 9.1
34 | CCC(Sc1nc2ccccc2c(=O)[nH]1)C(=O)Nc1ccc(C(C)=O)cc1 (centres undefined) | 10.9
35 | CCOC(=O)C(NCc1ccccc1OC)(NC(C)=O)C(F)(F)F (centres undefined) | -3.95
36 | CCOC(=O)C(C)Sc1nnc(NC(=O)c2cccc([N+](=O)[O-])c2C)s1 (centres undefined) | 27
37 | COCCSc1nnc(NC(=O)c2ccc(OC)c([N+](=O)[O-])c2)s1 | -5.62
38 | O=C(NCc1cccs1)c1cccc(S(=O)(=O)N2CCCCC2)c1 | -1.3
39 | O=[N+]([O-])c1cccc(N=NN(CCO)c2cccc([N+](=O)[O-])c2)c1 | 7.57
40 | Cc1ccc(NC(=O)c2cncc(Br)c2)c([N+](=O)[O-])c1 | 5.6
41 | OCCNc1nc(-c2ccccc2)nc2c1oc1ccccc12 | 1.56
42 | O=C(Nc1ccccc1)c1nnsc1S(=O)(=O)c1ccc(Cl)cc1 | 2.07
43 | N/C(=N\S(=O)(=O)c1ccc(Cl)cc1)N1CCOCC1 | -5.14
44 | CCCNC(=O)c1nnsc1Sc1ccc(Cl)cc1 | 18.6
45 | CN(C)C(=O)c1nnsc1Sc1ccc(Cl)cc1 | -1.74
46 | O=C(Nc1ccccc1)c1nnsc1S(=O)c1ccc(Cl)cc1 (centres undefined) | 47.2
47 | CCCNC(=O)NS(=O)(=O)c1ccc(Cl)cc1 | -12.9
48 | CNC(=O)c1nnsc1S(=O)c1ccc(Cl)cc1 (centres undefined) | 78.9

Row | Compound | inhibition [%]
49 | O=C(c1ccc(S(=O)(=O)c2ccc(Cl)cc2)cc1)N1CCOCC1 | -6.61
50 | CNC(=O)CCC(=O)Nc1ccc(C)cc1 | -1.09
51 | COc1ccc(C2C(C(=O)O)CCC(=O)N2c2ccc(C)cc2)cc1OC (centres undefined) | -2.58
52 | C=C(C)Cn1c(SCCCO)nc2c1c(=O)[nH]c(=O)n2C | -7.43
53 | O=C(NC1CC1)C1=COCCO1 | -8.37
54 | O=C(Nc1ccccc1N1CCOCC1)c1cc(F)cc(F)c1 | -4.82
55 | N#Cc1cc(C(=O)c2cc(Cl)ccc2O)cn(-c2ccccc2)c1=O | -3.03
56 | Cc1ccc(C(=O)NNC(=O)Cn2nnc3ccccc32)cc1 | -15.4
57 | CN1CCN(C(=O)c2cnn(-c3ccccc3)c2NC(=O)c2ccccc2)CC1 | -6.4
58 | O=C(N/N=C/c1cccc([N+](=O)[O-])c1)c1cccs1 | 4.78
59 | COc1ccc(C(C)=O)cc1COC(=O)c1ccc(S(=O)(=O)N(C)C)cc1 | -3.54
60 | O=C(Nc1ccn(Cc2c(F)c(F)cc(F)c2F)n1)c1cccc(Cn2cc([N+](=O)[O-])cn2)c1 | 2.31
61 | CC1=C(C(=O)N2CCOCC2)C(c2c(F)cccc2F)NC(=O)N1 (centres undefined) | -2.62
62 | CCOC(=O)C1CCCN(S(=O)(=O)c2ccc(S(N)(=O)=O)cc2)C1 (centres undefined) | -2.7
63 | O=C(c1cc(Cl)ccc1Cl)N1CCOCC1 | -11
64 | Cc1nnsc1-c1c(C(=O)N2CCOCC2)c(C)nn1-c1ccc(Cl)cc1 | 3.63
65 | Cc1c(C(=O)Nc2cccc(S(=O)(=O)N3CCCC3)c2)oc2ccccc12 | 0.77
66 | CCC(CC)C(=O)Nc1cccc(C(=O)Nc2ccc3c(c2)OCO3)c1 | 0.36
67 | CC1CC(C)CN(C(=O)c2ccc3c(c2)N(Cc2ccccc2)CCS3)C1 (centres undefined) | 8.05
68 | CC1Cc2ccccc2N1C(=O)Cn1c(=O)cc(O)c2ccccc21 (centres undefined) | -9.25
69 | CN(C)CCCn1c(SCC(=O)N2c3ccccc3Sc3ccccc32)nc2ccccc2c1=O | 0.3
70 | CCCCn1c(SCC(=O)Nc2nccs2)nc2ccccc2c1=O | -6.31
71 | O=C(CSc1nc2ccccc2[nH]1)Nc1nc(-c2cccc(Br)c2)cs1 | 9.78
72 | COCCCn1c(SCC(=O)Nc2ccc(C)cc2)nc2ccccc2c1=O | -3.97

Row | Compound | inhibition [%]
73 | CC(=O)c1nnn(-c2ccc([N+](=O)[O-])cc2)c1C | -0.32
74 | c1ccc2c(-c3cn4ccccc4n3)c[nH]c2c1 | -5.8
75 | O=C1CC(=C(c2ccccc2)c2ccccc2)C(=O)N1CCCN1CCN(c2cccc(Cl)c2)CC1 | 12.8
76 | O=C1CC(=C2c3ccccc3-c3ccccc32)C(=O)N1CCCCN1CCN(c2ccccc2)CC1 | 8.38
77 | O=C1CC(=C(c2ccccc2)c2ccccc2)C(=O)N1CCN1CCN(c2cccc(Cl)c2)CC1 | 5.45
78 | Cc1ccccc1N1CCN(CCCN2C(=O)CC(=C(c3ccccc3)c3ccccc3)C2=O)CC1 | 0.08
79 | COc1cccc(C2C(C(=O)c3cccs3)=C(O)C(=O)N2CCN(C)C)c1OC (centres undefined) | -9.59
80 | Cc1ccc(NP(=O)(Nc2ccc(C)cc2)Oc2ccccc2)cc1 | 5.95
81 | O=C(NCc1ccccc1Cl)C1CCCN(c2nc3ccsc3c(=O)s2)C1 (centres undefined) | 1.18
82 | NC(=O)c1nsc(C(=O)N(CC(=O)NCc2ccc3c(c2)OCO3)C2CCCC2)c1N | 0.67
83 | C=CCNC(=O)/C(C#N)=C/c1c(C)nn(-c2ccc(Cl)cc2)c1Cl | 4.6
84 | O=C(CC(Nc1ccccc1Cl)C(=O)OCC(=O)c1cccs1)c1ccccc1 (centres undefined) | -5.28
85 | O=C(CC(Nc1cccc(Cl)c1Cl)C(=O)OCC(=O)c1cccs1)c1ccccc1 (centres undefined) | -5.78
86 | CC(=O)NC(Cc1ccccc1)C(=O)OCC(=O)c1ccc(Br)cc1 (centres undefined) | -1.27
87 | COc1ccccc1NC(CC(=O)c1ccccc1)C(=O)OCC(=O)c1ccc(F)cc1 (centres undefined) | 78.2
88 | Cc1ccc(C(=O)NCCCN2CCOCC2)cc1 | 3.65
89 | COc1ccc2c(c1)S/C(=C\C(=O)c1ccncc1)N2C | 0.94
90 | COC(=O)c1ccc2c(c1)N(Cc1nc(-c3cccc(C)c3)oc1C)C(=O)C1CCCN21 (centres undefined) | 8.29
91 | Cc1ccc(/C=C/C(=O)c2nc3ccccc3[nH]2)cc1 | 0.43
92 | O=C(/C=C/c1ccc(Cl)cc1Cl)c1nc2ccccc2[nH]1 | 0.46
93 | C/C(=N/NC(=O)CNC(=O)c1cccnc1)c1ccco1 | 7.49
94 | COc1cccc(CNC(=O)C2CCN(S(=O)(=O)c3c(C)nn(C)c3C)CC2)c1 | -0.47
